# In the supplement of paper PMC4466140:
# Columns and labels:
# Assay in all cases: SPOT peptide array binding signal intensity (averaged, normalized) (arbitrary units (background-subtracted, floor 0; scale differs between SH3 domains)); higher = stronger binding of the SH3 domain to the peptide
# [1] = biological target: AgAbp1
# How it was run: (§1)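 Spot intensities were captured after detection with anti-GST antibody, an HRP-linked anti-mouse secondary and luminol, and quantified with Genespotter. The probes were GST-fused SH3 domains from four yeast species, produced in E. coli BL21(DE3), purified on glutathione Sepharose and incubated at 10 μg/ml overnight at 4°C on cellulose-bound synthetic 15-mer peptides with cysteines replaced by serines. Binding signal is the normalized, background-subtracted spot intensity averaged over replicates, and its arbitrary units differ between domains.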
# [2] = biological target: AgBbc1
# How it was run: as §1
# [3] = biological target: AgBem1-D1
# How it was run: as §1
# [4] = biological target: AgBzz1-D1
# How it was run: as §1
# [5] = biological target: AgBzz1-D2
# How it was run: as §1
# [6] = biological target: AgCyk3
# How it was run: as §1
# [7] = biological target: AgFus1
# How it was run: as §1
# [8] = biological target: AgHof1
# How it was run: as §1
# [9] = biological target: AgHse1
# How it was run: as §1
# [10] = biological target: AgLsb1
# How it was run: as §1
# [11] = biological target: AgLsb4
# How it was run: as §1
# [12] = biological target: AgMyo5
# How it was run: as §1
# [13] = biological target: AgNbp2
# How it was run: as §1
# [14] = biological target: AgRvs167
# How it was run: as §1
# [15] = biological target: AgSho1
# How it was run: as §1
# [16] = biological target: AgSla1-D1-D2
# How it was run: as §1
# [17] = biological target: AgSla1-D3
# How it was run: as §1
# [18] = biological target: CaAbp1-D1
# How it was run: as §1
# [19] = biological target: CaAbp1-D2
# How it was run: as §1
# [20] = biological target: CaBbc1
# How it was run: as §1
# [21] = biological target: CaBem1-D1
# How it was run: as §1
# [22] = biological target: CaBzz1-D1
# How it was run: as §1
# [23] = biological target: CaBzz1-D2
# How it was run: as §1
# [24] = biological target: CaCyk3
# How it was run: as §1
# [25] = biological target: CaFus1
# How it was run: as §1
# [26] = biological target: CaHof1
# How it was run: as §1
# [27] = biological target: CaHse1
# How it was run: as §1
# [28] = biological target: CaLsb1
# How it was run: as §1
# [29] = biological target: CaLsb4
# How it was run: as §1
# [30] = biological target: CaMyo5
# How it was run: as §1
# [31] = biological target: CaNbp2
# How it was run: as §1
# [32] = biological target: CaRvs167
# How it was run: as §1
# [33] = biological target: CaRvs167-3
# How it was run: as §1
# [34] = biological target: CaSho1
# How it was run: as §1
# [35] = biological target: CaSla1-D1-D2
# How it was run: as §1
# [36] = biological target: CaSla1-D3
# How it was run: as §1
# [37] = biological target: ScAbp1
# How it was run: as §1
# [38] = biological target: ScBbc1
# How it was run: as §1
# [39] = biological target: ScBem1-D1
# How it was run: as §1
# [40] = biological target: ScBzz1-D1
# How it was run: as §1
# [41] = biological target: ScBzz1-D2
# How it was run: as §1
# [42] = biological target: ScCyk3
# How it was run: as §1
# [43] = biological target: ScFus1
# How it was run: as §1
# [44] = biological target: ScHof1
# How it was run: as §1
# [45] = biological target: ScHse1
# How it was run: as §1
# [46] = biological target: ScLsb1
# How it was run: as §1
# [47] = biological target: ScLsb2
# How it was run: as §1
# [48] = biological target: ScLsb3
# How it was run: as §1
# [49] = biological target: ScLsb4
# How it was run: as §1
# [50] = biological target: ScMyo3
# How it was run: as §1
# [51] = biological target: ScMyo5
# How it was run: as §1
# [52] = biological target: ScNbp2
# How it was run: as §1
# [53] = biological target: ScPex13
# How it was run: as §1
# [54] = biological target: ScRvs167
# How it was run: as §1
# [55] = biological target: ScSho1
# How it was run: as §1
# [56] = biological target: ScSla1-D1-D2
# How it was run: as §1
# [57] = biological target: ScSla1-D3
# How it was run: as §1
# [58] = biological target: SpAbp1-D1
# How it was run: as §1
# [59] = biological target: SpBbc1
# How it was run: as §1
# [60] = biological target: SpBzz1-D1
# How it was run: as §1
# [61] = biological target: SpBzz1-D2
# How it was run: as §1
# [62] = biological target: SpCyk3
# How it was run: as §1
# [63] = biological target: SpHof1
# How it was run: as §1
# [64] = biological target: SpHof1-2
# How it was run: as §1
# [65] = biological target: SpHof1-3
# How it was run: as §1
# [66] = biological target: SpHse1
# How it was run: as §1
# [67] = biological target: SpLsb1
# How it was run: as §1
# [68] = biological target: SpLsb4
# How it was run: as §1
# [69] = biological target: SpMyo1
# How it was run: as §1
# [70] = biological target: SpNbp2
# How it was run: as §1
# [71] = biological target: SpPex13
# How it was run: as §1
# [72] = biological target: SpRvs167
# How it was run: as §1
# [73] = biological target: SpSla1-D1-D2
# How it was run: as §1
# [74] = biological target: SpSla1-D3
# How it was run: as §1
binder,measurement,setting,value
DTFLPPPPPPPSNFE,SPOT peptide array binding signal intensity,[1],2
same,SPOT peptide array binding signal intensity,[2],≤ 0
same,SPOT peptide array binding signal intensity,[3],≤ 0
same,SPOT peptide array binding signal intensity,[4],≤ 0
same,SPOT peptide array binding signal intensity,[5],≤ 0
same,SPOT peptide array binding signal intensity,[6],1
same,SPOT peptide array binding signal intensity,[7],≤ 0
same,SPOT peptide array binding signal intensity,[8],23.5
same,SPOT peptide array binding signal intensity,[9],4.5
same,SPOT peptide array binding signal intensity,[10],≤ 0
same,SPOT peptide array binding signal intensity,[11],≤ 0
same,SPOT peptide array binding signal intensity,[12],1100
same,SPOT peptide array binding signal intensity,[13],≤ 0
same,SPOT peptide array binding signal intensity,[14],1.33
same,SPOT peptide array binding signal intensity,[15],≤ 0
same,SPOT peptide array binding signal intensity,[16],≤ 0
same,SPOT peptide array binding signal intensity,[17],0.5
same,SPOT peptide array binding signal intensity,[18],≤ 0
same,SPOT peptide array binding signal intensity,[19],≤ 0
same,SPOT peptide array binding signal intensity,[20],≤ 0
same,SPOT peptide array binding signal intensity,[21],≤ 0
same,SPOT peptide array binding signal intensity,[22],108
same,SPOT peptide array binding signal intensity,[23],11.8
same,SPOT peptide array binding signal intensity,[24],≤ 0
same,SPOT peptide array binding signal intensity,[25],≤ 0
same,SPOT peptide array binding signal intensity,[26],≤ 0
same,SPOT peptide array binding signal intensity,[27],3.25
same,SPOT peptide array binding signal intensity,[28],≤ 0
same,SPOT peptide array binding signal intensity,[29],≤ 0
same,SPOT peptide array binding signal intensity,[30],11.5
same,SPOT peptide array binding signal intensity,[31],≤ 0
same,SPOT peptide array binding signal intensity,[32],0.5
same,SPOT peptide array binding signal intensity,[33],≤ 0
same,SPOT peptide array binding signal intensity,[34],12
same,SPOT peptide array binding signal intensity,[35],≤ 0
same,SPOT peptide array binding signal intensity,[36],≤ 0
same,SPOT peptide array binding signal intensity,[37],≤ 0
same,SPOT peptide array binding signal intensity,[38],≤ 0
same,SPOT peptide array binding signal intensity,[39],≤ 0
same,SPOT peptide array binding signal intensity,[40],2.5
same,SPOT peptide array binding signal intensity,[41],≤ 0
same,SPOT peptide array binding signal intensity,[42],≤ 0
same,SPOT peptide array binding signal intensity,[43],≤ 0
same,SPOT peptide array binding signal intensity,[44],25.5
same,SPOT peptide array binding signal intensity,[45],≤ 0
same,SPOT peptide array binding signal intensity,[46],≤ 0
same,SPOT peptide array binding signal intensity,[47],≤ 0
same,SPOT peptide array binding signal intensity,[48],≤ 0
same,SPOT peptide array binding signal intensity,[49],≤ 0
same,SPOT peptide array binding signal intensity,[50],2140
same,SPOT peptide array binding signal intensity,[51],1690
same,SPOT peptide array binding signal intensity,[52],≤ 0
same,SPOT peptide array binding signal intensity,[53],140
same,SPOT peptide array binding signal intensity,[54],1
same,SPOT peptide array binding signal intensity,[55],≤ 0
same,SPOT peptide array binding signal intensity,[56],≤ 0
same,SPOT peptide array binding signal intensity,[57],≤ 0
same,SPOT peptide array binding signal intensity,[58],≤ 0
same,SPOT peptide array binding signal intensity,[59],≤ 0
same,SPOT peptide array binding signal intensity,[60],1360
same,SPOT peptide array binding signal intensity,[61],6.5
same,SPOT peptide array binding signal intensity,[62],≤ 0
same,SPOT peptide array binding signal intensity,[63],≤ 0
same,SPOT peptide array binding signal intensity,[64],6.75
same,SPOT peptide array binding signal intensity,[65],≤ 0
same,SPOT peptide array binding signal intensity,[66],12.5
same,SPOT peptide array binding signal intensity,[67],≤ 0
same,SPOT peptide array binding signal intensity,[68],≤ 0
same,SPOT peptide array binding signal intensity,[69],1100
same,SPOT peptide array binding signal intensity,[70],≤ 0
same,SPOT peptide array binding signal intensity,[71],≤ 0
same,SPOT peptide array binding signal intensity,[72],2
same,SPOT peptide array binding signal intensity,[73],≤ 0
same,SPOT peptide array binding signal intensity,[74],≤ 0
DAPASKPSVPPRNYF,SPOT peptide array binding signal intensity,[61],0.5
same,SPOT peptide array binding signal intensity,[62],≤ 0
same,SPOT peptide array binding signal intensity,[63],1
same,SPOT peptide array binding signal intensity,[64],2
same,SPOT peptide array binding signal intensity,[65],11
same,SPOT peptide array binding signal intensity,[66],≤ 0
same,SPOT peptide array binding signal intensity,[67],756
same,SPOT peptide array binding signal intensity,[68],3340
same,SPOT peptide array binding signal intensity,[69],2
same,SPOT peptide array binding signal intensity,[70],3
same,SPOT peptide array binding signal intensity,[71],≤ 0
same,SPOT peptide array binding signal intensity,[72],802
same,SPOT peptide array binding signal intensity,[73],≤ 0
same,SPOT peptide array binding signal intensity,[74],≤ 0
